# Assay outcomes: PubChem BioAssay, National Center for Advancing Translational Sciences (NCATS)
# Only some compounds are listed: those with a hit (about 10% of all), similar ones and a draw of the others.
# HEK cytotox = cytotoxic compounds in HEK 293 cells | AID 1345083 | Potency, µM (titrated, usually from 115 µM), most hits filed as inhibitors | actives 6.6% (n = 94,000) | HEK 293 viability, ATP luminescence (CellTiter-Glo), 48-72 h; note: nearly all actives have a fitted effect of over 60% in size
#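 HEK 293 seeded at 250 cells/well receive compound via pintool. After 48 or 72 hr at 37 degree Celsius, 5% CO2 and 95% humidity, CellTiter-Glo is dispensed and luminescence read following 10 min at room temperature.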
# GPT2 inh = blocks human glutamate pyruvate transaminase 2. Q8TD30. Recombinant GPT2, coupled pyruvate oxidase/HRP Amplex Red fluorescence. Potency, µM (top dose mostly 57.7 µM), most hits filed as inhibitors. actives 0.25% (n = 100,000). AID 1671188; note: nearly all actives have a fitted effect of over 60% in size
# Target sequence (Q8TD30 whole entry, looked up): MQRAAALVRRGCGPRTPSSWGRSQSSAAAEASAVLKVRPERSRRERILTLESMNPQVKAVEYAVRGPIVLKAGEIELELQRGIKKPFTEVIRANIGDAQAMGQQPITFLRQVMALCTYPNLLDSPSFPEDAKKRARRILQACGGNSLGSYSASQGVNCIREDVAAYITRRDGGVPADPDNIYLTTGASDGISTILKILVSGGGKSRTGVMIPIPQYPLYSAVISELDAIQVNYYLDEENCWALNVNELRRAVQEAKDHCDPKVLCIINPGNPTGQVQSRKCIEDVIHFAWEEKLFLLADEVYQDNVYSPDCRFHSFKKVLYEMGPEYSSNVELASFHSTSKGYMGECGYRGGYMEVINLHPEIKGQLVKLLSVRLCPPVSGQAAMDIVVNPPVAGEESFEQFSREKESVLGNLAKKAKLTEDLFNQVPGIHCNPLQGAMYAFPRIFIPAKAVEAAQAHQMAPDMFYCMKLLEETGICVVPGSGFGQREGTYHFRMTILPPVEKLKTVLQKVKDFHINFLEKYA
#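 Fluorescence read-out: pyruvate from GPT2 turnover coupled to pyruvate oxidase, HRP and Amplex Red (0.2mM ThPP, 0.2U/mL PO and HRP, 50uM Amplex final). Substrates 250uM a-KG, 2mM L-alanine; enzyme 10ng/uL; 30 min RT.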
# NPR1 antag = antagonists of human natriuretic peptide receptor Npr1; actives 1.6% (n = 76,000); Potency, µM (titrated, usually from 46.3 µM), usual class: inhibitors; HEK293 hNpr1 GloSensor cGMP, ANP-stimulated luminescence; calls by dose curve; note: nearly all actives have a fitted effect of over 60% in size
#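 Compound pre-incubated 30 min at room temperature on GloSensor-loaded HEK293 cells stably carrying hNpr1 and the pGS-40F cGMP biosensor. Stimulation uses hNppA at 0.1 nM final; luminescence is taken at baseline and 20 min post-agonist.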
# NIH3T3 tox = NIH 3T3 cell cytotoxicity; NIH 3T3 viability, CellTiter-Glo ATP luminescence, 48-72 h; Potency, µM (doses to about 96.7 µM), actives largely listed as inhibitors; actives 4.3% (n = 94,000); AID 1345082; note: nearly all actives have a fitted effect of over 55% in size
#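 Viability of NIH 3T3 cells after 48 or 72 hr compound treatment at 37 °C was assessed by CellTiter-Glo, with luminescence imaged following a 10 min room-temperature step.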
# FLuc inh = Photinus pyralis luciferase inhibition; AID 1347043; P08659; Potency, µM (titrated, usually from 115 µM), hits mostly inhibitors; actives 2.5% (n = 76,000); purified P. pyralis luciferase, luminescence, biochemical; note: nearly all actives have a fitted effect of over 65% in size
#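 Luminescence read by CCD imager after adding enzyme (10nM final) to wells holding compound, titrated in qHTS. Substrates 10uM each D-luciferin and ATP; buffer 50mM Tris acetate pH 7.5, 10mM Mg acetate, Tween-20, BSA.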
# A number is an active result; – = inactive; ? = inconclusive; · = no result given; ! = not confirmed by another sample. Unless noted, calls come from the whole dose curve; as a rule, active = well fitted curve in the direction sought with a large enough effect; inconclusive = small, poorly fitted or top-dose-only effect, or another doubt; inactive = no such curve, though single readings can be large; an effect the other way counts as inactive or inconclusive.
SMILES,HEK cytotox,GPT2 inh,NPR1 antag,NIH3T3 tox,FLuc inh
O=C(NCc1ccccc1)C1CCCCN1Cc1ccc(-c2ccsc2)cc1 (configuration not stated),?,–,·,?,·
Cc1noc(C)c1[S+](=O)([O-])N1CCCC(C(=O)N2CCC(N3CCOCC3=O)CC2)C1 (configuration not stated),–,–,·,–,·
Cc1ccc(NC(=O)Nc2cccc(-c3ccc(N4CCOCC4)nn3)c2)cc1F,–,–,–,–,?
O=C(c1cnccn1)N1CCCC1c1noc(CO)n1 (configuration not stated),–,–,·,–,·
O=C(NCC1CCN(c2cc(-c3ccccc3)[nH]n2)CC1)c1n[nH]c2c1CCCC2,?,?,?,31.6µM,?
COc1ccccc1-c1cccc(CN2CCC(N[S+](=O)([O-])c3ccc(C)cc3)CC2)c1,35µM,–,·,?,·
O=C1NCc2ccccc2CC12CCCN2CC1CC=CCC1 (configuration not stated),?,–,·,?,·
O=C(c1cccs1)N1CCC[C@H]1c1nc(-c2ccccc2)no1,?,–,–,–,–
CN1C(=O)c2cccn2CC1CNC(=O)COc1ccccc1 (configuration not stated),–,–,–,–,–
c1ccc(CNc2cc3c(cn2)CN(Cc2cccnc2)CCN3)cc1,–,–,–,–,–
COc1cccc(NC(=O)Nc2cccc(-c3ccc(N4CCOCC4)nn3)c2)c1,?,–,?,?,1µM
COc1ccc(NC(=O)c2nc3sccn3c2-c2ccc(C(F)(F)F)cc2)cc1,?,–,·,?,·
Fc1ccccc1-c1cc2c(ccn2Cc2ccncc2)c(N2CCOCC2)n1,89µM,–,–,35µM,–
COc1cccc(Nc2ncc3c(n2)C(C)(C(=O)NCC2CC2)CC3)c1 (configuration not stated),50.1µM,–,–,?,–
CCOc1ccc(-c2cc3n(n2)CCCN(C(=O)Cn2cnc4c2c(=O)n(C)c(=O)n4C)C3)cc1,?,–,·,?,·
CCCS(=O)(=O)N1CCC(F)(c2nc(CCOC)no2)CC1,–,?,·,–,·
COc1ccc(-c2noc([C@@H]3CCCN3C(=O)c3cc(C)cc(C)c3)n2)cc1OC,32µM,–,–,?,–
COc1cccc(C(=O)NC2CCN(c3nccc(Nc4ccccc4Cl)n3)CC2)c1,?,–,·,35.5µM,·
Cc1ccc(CNC(=O)C2CCc3nc(N4CCN(C(=O)C(C)C)CC4)sc3C2)o1 (configuration not stated),79.4µM,–,–,–,–
COCCNc1cc(-c2cccc(C(F)(F)F)c2)nc2c(C)noc12,89µM,–,–,?,–
COc1ccc(-c2cc3nc4c(c(=O)n3[nH]2)CCN(C(=O)COc2ccccc2C)C4)cc1,–,–,–,–,14.1µM
O=C(Nc1ccc(Cl)cc1)N1CCC(c2nn(-c3ccccn3)c(=O)[nH]2)CC1,–,–,·,–,·
COc1ccc(C2Cn3nnc(C(=O)NC4CCCCCC4)c3CO2)cc1 (configuration not stated),?,–,?,?,–
Cc1ccc(C2Cn3nnc(C(=O)N4CCC(C(=O)NCc5cc(F)cc(F)c5)CC4)c3CO2)cc1 (configuration not stated),–,–,–,–,16µM
O=C1CC2(CCN(Cc3ccsc3)CC2)Oc2ccccc2N1c1ccccc1,?,–,–,?,–
O=C(C1CCCN1C(=O)Cc1ccc(F)cc1)N1CCC(N2Cc3ccccc3C2=O)CC1 (configuration not stated),–,–,·,–,·
O=C(NCCc1ccc(F)cc1)C1CCCN(Cc2cccc(-c3ccc(F)cc3F)c2)C1 (configuration not stated),39.8µM,–,·,?,·
COCC(=O)N1CCC(C(=O)N2CCC(c3ccccc3)CC2)CC1,–,–,·,–,·
